Of roughly 7,900 targets only a part is listed; those with a hit were picked by preference. About 0.6% of all pairs of compound and target were hits.

Sequence of UniProt Q13948 (Q13948 whole entry, looked up): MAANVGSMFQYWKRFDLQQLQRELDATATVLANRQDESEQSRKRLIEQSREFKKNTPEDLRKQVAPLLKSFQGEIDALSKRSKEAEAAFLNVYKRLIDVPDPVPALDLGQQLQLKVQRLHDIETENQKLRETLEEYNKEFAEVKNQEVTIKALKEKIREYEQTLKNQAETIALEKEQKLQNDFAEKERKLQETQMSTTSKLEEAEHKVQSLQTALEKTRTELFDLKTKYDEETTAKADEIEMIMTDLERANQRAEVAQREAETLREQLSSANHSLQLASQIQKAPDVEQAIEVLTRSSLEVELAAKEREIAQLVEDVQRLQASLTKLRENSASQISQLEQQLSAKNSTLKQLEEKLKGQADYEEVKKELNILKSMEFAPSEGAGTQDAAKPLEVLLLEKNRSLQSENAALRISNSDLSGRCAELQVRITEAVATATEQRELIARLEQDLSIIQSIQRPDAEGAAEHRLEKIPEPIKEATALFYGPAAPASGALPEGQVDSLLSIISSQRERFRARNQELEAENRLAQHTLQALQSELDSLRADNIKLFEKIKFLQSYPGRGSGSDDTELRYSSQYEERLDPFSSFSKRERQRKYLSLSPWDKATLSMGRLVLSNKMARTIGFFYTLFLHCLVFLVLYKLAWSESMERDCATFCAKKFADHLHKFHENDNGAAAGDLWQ
Sequence of UniProt P00374 (P00374 whole entry, looked up): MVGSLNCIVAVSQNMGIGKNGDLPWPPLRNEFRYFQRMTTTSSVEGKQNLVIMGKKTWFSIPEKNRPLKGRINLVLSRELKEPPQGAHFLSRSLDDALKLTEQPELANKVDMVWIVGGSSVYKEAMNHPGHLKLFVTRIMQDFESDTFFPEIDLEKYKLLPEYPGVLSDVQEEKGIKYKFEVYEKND
Sequence of UniProt Q16531 (Q16531 whole entry, looked up): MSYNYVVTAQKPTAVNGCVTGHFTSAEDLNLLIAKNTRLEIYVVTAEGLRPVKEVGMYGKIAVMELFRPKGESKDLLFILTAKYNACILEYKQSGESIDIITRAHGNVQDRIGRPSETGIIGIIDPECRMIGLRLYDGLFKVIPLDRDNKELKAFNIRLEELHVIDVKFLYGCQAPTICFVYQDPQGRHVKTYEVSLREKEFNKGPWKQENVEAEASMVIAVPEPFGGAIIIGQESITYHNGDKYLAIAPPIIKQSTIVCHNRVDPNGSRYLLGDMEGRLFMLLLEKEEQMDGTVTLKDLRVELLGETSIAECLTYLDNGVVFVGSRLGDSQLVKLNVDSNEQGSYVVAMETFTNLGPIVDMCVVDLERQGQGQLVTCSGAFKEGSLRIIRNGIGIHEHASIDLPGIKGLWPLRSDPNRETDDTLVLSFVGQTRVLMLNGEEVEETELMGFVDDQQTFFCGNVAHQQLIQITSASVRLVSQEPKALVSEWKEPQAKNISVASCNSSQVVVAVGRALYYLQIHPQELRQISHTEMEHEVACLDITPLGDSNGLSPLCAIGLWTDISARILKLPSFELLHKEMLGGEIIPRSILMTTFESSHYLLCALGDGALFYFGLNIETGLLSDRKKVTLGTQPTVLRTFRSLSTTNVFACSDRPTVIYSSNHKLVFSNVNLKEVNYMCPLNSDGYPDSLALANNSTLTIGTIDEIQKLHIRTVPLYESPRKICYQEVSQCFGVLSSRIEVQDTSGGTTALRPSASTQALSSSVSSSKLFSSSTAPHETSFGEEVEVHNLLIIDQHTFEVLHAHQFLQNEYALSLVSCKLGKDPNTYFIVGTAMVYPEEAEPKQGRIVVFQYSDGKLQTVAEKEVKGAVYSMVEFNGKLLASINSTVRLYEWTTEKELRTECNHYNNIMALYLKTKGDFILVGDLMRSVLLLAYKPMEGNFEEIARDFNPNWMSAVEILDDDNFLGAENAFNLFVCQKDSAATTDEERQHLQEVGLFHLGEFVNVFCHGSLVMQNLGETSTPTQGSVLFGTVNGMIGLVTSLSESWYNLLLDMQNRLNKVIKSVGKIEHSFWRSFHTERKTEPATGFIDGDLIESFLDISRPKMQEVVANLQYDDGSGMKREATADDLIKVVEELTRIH
Sequence of UniProt Q8N128 (Q8N128 whole entry, looked up): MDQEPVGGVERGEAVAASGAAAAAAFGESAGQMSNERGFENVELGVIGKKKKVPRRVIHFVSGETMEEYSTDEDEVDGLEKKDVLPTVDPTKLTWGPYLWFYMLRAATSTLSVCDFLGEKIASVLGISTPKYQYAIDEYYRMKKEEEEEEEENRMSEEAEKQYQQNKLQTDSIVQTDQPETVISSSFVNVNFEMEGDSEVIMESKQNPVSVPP
Sequence of UniProt Q9H2U1 (Q9H2U1 whole entry, looked up): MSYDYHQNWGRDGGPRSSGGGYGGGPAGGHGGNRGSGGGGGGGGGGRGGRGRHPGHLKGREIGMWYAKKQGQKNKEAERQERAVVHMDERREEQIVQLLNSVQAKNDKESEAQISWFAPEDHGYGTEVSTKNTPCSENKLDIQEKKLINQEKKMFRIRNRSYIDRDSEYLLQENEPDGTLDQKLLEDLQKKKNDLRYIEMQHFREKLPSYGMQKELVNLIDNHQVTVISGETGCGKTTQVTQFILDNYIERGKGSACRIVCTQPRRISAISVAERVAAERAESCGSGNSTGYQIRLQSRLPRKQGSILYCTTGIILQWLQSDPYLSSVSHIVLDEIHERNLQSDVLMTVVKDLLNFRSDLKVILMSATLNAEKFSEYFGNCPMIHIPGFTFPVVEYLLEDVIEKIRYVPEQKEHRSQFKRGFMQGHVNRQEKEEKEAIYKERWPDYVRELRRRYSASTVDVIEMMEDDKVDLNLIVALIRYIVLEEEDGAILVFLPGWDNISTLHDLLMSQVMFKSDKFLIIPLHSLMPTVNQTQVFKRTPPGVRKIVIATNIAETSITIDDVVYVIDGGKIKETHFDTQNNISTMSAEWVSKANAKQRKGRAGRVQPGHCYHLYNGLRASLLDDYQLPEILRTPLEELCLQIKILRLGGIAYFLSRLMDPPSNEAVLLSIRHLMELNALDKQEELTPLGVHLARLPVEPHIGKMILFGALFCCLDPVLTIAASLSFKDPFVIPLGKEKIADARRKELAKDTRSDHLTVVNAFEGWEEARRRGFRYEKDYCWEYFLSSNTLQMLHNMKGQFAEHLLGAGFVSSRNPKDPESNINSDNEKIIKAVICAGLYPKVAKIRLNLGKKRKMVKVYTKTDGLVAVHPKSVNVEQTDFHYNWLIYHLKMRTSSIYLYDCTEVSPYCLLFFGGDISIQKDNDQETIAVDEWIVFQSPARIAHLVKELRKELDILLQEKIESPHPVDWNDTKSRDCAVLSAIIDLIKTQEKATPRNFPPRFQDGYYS
Sequence of UniProt Q6IAN0 (Q6IAN0 whole entry, looked up): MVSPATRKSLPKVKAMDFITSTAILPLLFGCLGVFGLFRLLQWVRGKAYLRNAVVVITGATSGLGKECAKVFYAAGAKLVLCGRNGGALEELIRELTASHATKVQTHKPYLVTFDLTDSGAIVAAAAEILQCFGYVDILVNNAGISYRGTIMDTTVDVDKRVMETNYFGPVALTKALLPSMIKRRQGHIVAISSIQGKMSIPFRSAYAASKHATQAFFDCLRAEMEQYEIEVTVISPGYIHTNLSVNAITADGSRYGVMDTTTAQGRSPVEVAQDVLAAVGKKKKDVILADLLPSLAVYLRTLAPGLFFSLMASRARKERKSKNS
Sequence of UniProt Q9UK59 (Q9UK59 whole entry, looked up): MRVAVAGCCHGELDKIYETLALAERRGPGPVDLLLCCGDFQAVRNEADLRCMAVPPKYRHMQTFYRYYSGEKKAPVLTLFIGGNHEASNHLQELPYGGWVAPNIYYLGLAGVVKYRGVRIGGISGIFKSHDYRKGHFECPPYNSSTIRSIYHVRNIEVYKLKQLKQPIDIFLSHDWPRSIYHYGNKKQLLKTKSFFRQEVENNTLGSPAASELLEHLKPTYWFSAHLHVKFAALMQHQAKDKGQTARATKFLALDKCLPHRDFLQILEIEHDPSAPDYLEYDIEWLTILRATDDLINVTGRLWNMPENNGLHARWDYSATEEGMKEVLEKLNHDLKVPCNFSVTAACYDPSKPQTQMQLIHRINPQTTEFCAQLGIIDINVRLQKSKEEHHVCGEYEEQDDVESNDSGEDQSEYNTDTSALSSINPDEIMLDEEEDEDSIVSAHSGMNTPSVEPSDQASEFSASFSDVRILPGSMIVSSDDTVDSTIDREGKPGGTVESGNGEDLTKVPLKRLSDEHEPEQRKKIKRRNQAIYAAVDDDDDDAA
Sequence of UniProt O60888 (O60888 whole entry, looked up): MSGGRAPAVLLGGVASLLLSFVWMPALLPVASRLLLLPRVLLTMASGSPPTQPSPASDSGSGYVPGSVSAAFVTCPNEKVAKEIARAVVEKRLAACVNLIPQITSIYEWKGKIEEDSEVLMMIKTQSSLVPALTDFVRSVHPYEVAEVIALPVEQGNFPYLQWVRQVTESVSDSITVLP
Sequence of UniProt O75477 (O75477 whole entry, looked up): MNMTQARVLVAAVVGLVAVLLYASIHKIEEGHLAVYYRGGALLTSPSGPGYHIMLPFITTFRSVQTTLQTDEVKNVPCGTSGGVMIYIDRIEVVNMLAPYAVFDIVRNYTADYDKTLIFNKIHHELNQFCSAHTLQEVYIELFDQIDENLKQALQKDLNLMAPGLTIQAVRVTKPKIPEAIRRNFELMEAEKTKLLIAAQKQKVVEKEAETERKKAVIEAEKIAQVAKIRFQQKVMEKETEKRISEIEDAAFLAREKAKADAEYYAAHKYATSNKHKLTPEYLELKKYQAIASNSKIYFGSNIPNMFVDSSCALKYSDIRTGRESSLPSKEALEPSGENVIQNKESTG
Sequence of UniProt Q8N5C7 (Q8N5C7 whole entry, looked up): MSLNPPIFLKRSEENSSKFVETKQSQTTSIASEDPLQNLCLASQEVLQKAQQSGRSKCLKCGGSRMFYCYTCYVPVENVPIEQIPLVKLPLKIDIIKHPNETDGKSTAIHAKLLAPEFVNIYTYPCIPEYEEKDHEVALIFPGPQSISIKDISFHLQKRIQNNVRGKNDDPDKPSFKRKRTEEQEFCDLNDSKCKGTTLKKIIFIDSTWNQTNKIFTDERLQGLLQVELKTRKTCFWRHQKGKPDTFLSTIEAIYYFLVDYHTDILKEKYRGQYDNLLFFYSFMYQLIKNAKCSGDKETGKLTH

Compound in this test: COC1=CC=C(C=C1)CN2C=CC3=C2C=C(C=C3)C(=O)NO
The test is described as follows: log2 fold change, soluble protein after heating vs DMSO (PISA); higher = thermal stabilisation; K562 cells, 10 uM, 30 min; active = over 0.2 and 3.5 SD of the protein, either way, in both replicates (recomputed). In short, it runs like this: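 K562 cells at 2×10^6 cells/mL were treated for 30 min with 10 μM compound, and aliquots were heated for 3 min over 48°C-58°C before pooling. Extraction used PBS with 0.5% NP-40 at 4°C, and soluble protein was the supernatant after 21,000xg for 90 min, measured by TMTpro 16plex LC-MS/MS with channel sums equalised. Thermal stability values, relative to control samples and from duplicates, are log2 fold changes.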
In the case of DNAJB12 (UniProt Q9NXW2), the log2 fold change was 0.023 (inactive).
In the case of DHFR (UniProt P00374) it was -0.057 (inactive); in that of DFFB (UniProt O76075), -0.016 (inactive); in that of EXOC5 (UniProt O00471), -0.005 (inactive).
Take DCTPP1 (UniProt Q9H773): the log2 fold change was 0.023 (inactive).
In the case of DHX40 (UniProt Q8IX18) it was -0.025 (inactive); in that of EOGT (UniProt Q5NDL2), -0.026 (inactive); in that of DHCR7 (UniProt Q9UBM7), -0.182 (inactive).
In the case of CUTA isoform 2 (UniProt O60888) it was 0.248 (inactive).
In the case of ERLIN1 (UniProt O75477) it was -0.013 (inactive); in that of EXOC1 (UniProt Q9NV70), -0.056 (inactive); in that of CUX1 isoform 2 (UniProt Q13948), -0.095 (inactive).
Take DNM2 (UniProt P50570): the log2 fold change is -0.022 (inactive).
In the case of DHRS7B (UniProt Q6IAN0) it was 0.012 (inactive); in that of DIP2A (UniProt Q14689), -0.097 (inactive).
In the case of FAM114A2 (UniProt Q9NRY5) it was 0 (inactive); in that of FAF2 (UniProt Q96CS3), -0.019 (inactive).
In the case of ECH1 (UniProt Q13011) it was -0.008 (inactive); in that of DDOST (UniProt P39656), -0.068 (inactive).
For DCAF6 isoform 3 (UniProt Q58WW2), the log2 fold change was -0.007 (inactive).
In the case of DHCR24 (UniProt Q15392) it was 0.061 (inactive); in that of DNAH11 (UniProt Q96DT5), 0 (inactive).
Take DCAF13 (UniProt Q9NV06): the log2 fold change was -0.083 (inactive).
In the case of CYBA (UniProt P13498) it was -0.06 (inactive).
In the case of FADS1, A0A0A0MR51 it was -0.31 (active); in that of DPP8 (UniProt Q6V1X1), -0.089 (inactive); in that of DDB1 (UniProt Q16531), -0.024 (inactive).
In the case of CUX1 isoform 3 (UniProt P39880) it was 0.068 (inactive); in that of EHBP1L1 (UniProt Q8N3D4), 0.054 (inactive).
Regarding EXOC7 (UniProt Q9UPT5), the log2 fold change is 0.023 (inactive).
In the case of DHX36 (UniProt Q9H2U1) it was 0.04 (inactive); in that of DBR1 (UniProt Q9UK59), 0.051 (inactive); in that of ERLIN2 (UniProt O94905), -0.006 (inactive).
With DAG1 (UniProt Q14118), the log2 fold change was 0.005 (inactive).
In the case of EFL1 (UniProt Q7Z2Z2), the log2 fold change was -0.021 (inactive).
In the case of DHRS3 (UniProt O75911) it was 0.13 (inactive); in that of FAM160B1 (UniProt Q5W0V3), 0.026 (inactive); in that of EHD2 (UniProt Q9NZN4), 0.001 (inactive).
In the case of DTWD1 (UniProt Q8N5C7) it was -0.227 (inactive).
Turning to FAM177A1 isoform 2 (UniProt Q8N128), the log2 fold change was -0.072 (inactive).

(Values after the supplement of paper PMC10849652.)
